This passage reports activity, negative = inhibition and AC50 results from PubChem BioAssay AID1851 (National Center for Advancing Translational Sciences (NCATS), 2009).

Each structure is given as a SMILES string. “And” between values parts separate entries of the source, which are not always exact repeats. Identical values can stand only once. Screen size: about 16,000 compounds; about 5,700 (36%) were called active. Inconclusive results (about 24%) are left out. Some of the results follow. Unmarked numbers belong to inactive results. Calls follow the shape of the dose curve; as a rule, active = well fitted curve in the direction sought with a large enough effect; inconclusive = small, poorly fitted or top-dose-only effect, or effect the other way; inactive = no such curve, though single readings can be large or run the other way. Peptide text beside a SMILES is read from it. * marks the point of attachment. PhAc = O=C(Cc1ccccc1)*; OBn = c1ccc(CO*)cc1

In general, AC50 refers to the concentration at which the activity in the assay is half-maximal.
% is scaled to controls: 0 for no effect and ±100 for the full control effect.

This assay deals with Cytochrome P450 1A2 (Homo sapiens) (UniProt P05177). Briefly: Cytochrome panel assay with activity outcomes. Conditions: recombinant CYP, pro-luciferin dealkylation, luminescence, p450-cyp1a2; series mostly up to 57.1 µM.
Cytochrome P450 1A2 (Homo sapiens), sequence (P05177 whole entry, looked up): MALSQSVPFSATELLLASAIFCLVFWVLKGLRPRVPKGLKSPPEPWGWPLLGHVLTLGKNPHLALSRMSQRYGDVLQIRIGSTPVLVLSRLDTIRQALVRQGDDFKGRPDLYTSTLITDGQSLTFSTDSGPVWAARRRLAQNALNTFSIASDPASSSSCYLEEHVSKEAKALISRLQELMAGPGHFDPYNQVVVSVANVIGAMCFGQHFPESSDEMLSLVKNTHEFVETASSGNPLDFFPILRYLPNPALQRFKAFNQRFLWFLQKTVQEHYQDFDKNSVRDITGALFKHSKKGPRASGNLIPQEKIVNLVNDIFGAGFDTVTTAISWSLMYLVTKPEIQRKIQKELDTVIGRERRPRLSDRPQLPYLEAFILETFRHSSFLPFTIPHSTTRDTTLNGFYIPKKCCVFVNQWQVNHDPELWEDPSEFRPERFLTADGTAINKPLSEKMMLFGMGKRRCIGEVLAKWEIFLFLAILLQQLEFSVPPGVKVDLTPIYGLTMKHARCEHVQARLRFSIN
Regarding `CCOC(=O)[C@H](CCc1ccccc1)N[C@@H](C)C(=O)N1CCC[C@H]1C(=O)O`, the activity, negative = inhibition is -6.41% [at 25.6 µM].
With `CCC1(c2ccccc2)C(=O)NCNC1=O`, the AC50 result was “inactive”.
Still for that read-out and setting: in the case of `O=C(O)CCCc1ccc2ccc3ccccc3c2c1` it was 2000 nM (active); in that of `CC(C)SC(=N)N`, “inactive”.
In the case of `CSc1ccc(NC(=O)NCCN2CCc3ccccc3C2)cc1`, the half-maximal activity concentration (AC50) was 14100 nM (active).
The same measure, in the same setting: the figure for `CCNc1ncc2nc(CCc3ccccc3)c(=O)n(C)c2n1` is 2510 nM (active); for `N#Cc1cc(-c2ccccc2)cnc1Sc1ccc(Cl)cc1` it is 1780 nM (active).
Regarding `COc1ccccc1-c1ccc2ncnc(NCc3ccccc3)c2c1`, the concentration at half-maximal activity (AC50) is 2000 nM (active).
Consider `O=C(CNC(=O)Cc1ccccc1)NCC(=O)OCc1ccccc1` (PhAc-Gly-Gly-OBn), for which the AC50 result is “inactive”.
The same measure, in the same setting: the entry for `Cc1ccc(SCC(=O)NNC(=O)C2CCCCC2)cc1` is “inactive”; for `Cn1cc(-c2nnc(-c3ccccc3)o2)c2ccccc21` it is 2000 nM (active); for `COc1cc(/C=N\NC(=O)C2C(=O)NCC2c2ccccc2)cc(OC)c1O` (stereo not drawn) it is “inactive”.
With `C=CCNC(=O)C1CCN(S(=O)(=O)CC)CC1`, the AC50 entry was “inactive”.
On to `C#CCCCO/N=C1/C[C@@H](O)[C@@H](O)[C@@H]2[C@@H]3C(=O)N(C4CCCCC4)C(=O)[C@H]3CC[C@@H]12`, for which the activity, negative = inhibition is 1.04% [at 11.4 µM].
On to `Cc1ccc(OCCOCCn2ccnc2)c(Br)c1`, for which the AC50 is 282 nM (active).
On the same count and under the same terms, the figure for `CCCC(=O)Nc1cc(-c2cn3cccnc3n2)ccc1OC` is 100 nM (active); for `CN(c1ccccc1)c1nc(-n2ccnc2)nc(-n2ccnc2)n1` it is 158 nM (active).
Take `CCC/C=C(\CCC)C(NC(=O)c1ccc(C(=O)OC)cc1)c1ccc(C(=O)OC)cc1` (stereo not drawn): the AC50 result is “inactive”.
With `Cc1cccn2c(/C=N/OCc3cccc(F)c3)c(-c3ccc(Cl)cc3)nc12`, the AC50 was 2000 nM (active).
Turning to `CCN(CC)CCOC(=O)c1c(C)n(C)c2ccc(OC)cc12`, the AC50 is 1410 nM (active).
The same measure, in the same setting: in the case of `C/C(=N\NC(=O)Cc1ccc(Cl)cc1)c1ccccn1` it was 4470 nM (active); in that of `CCCn1nc2cc(C(=O)NCCCCc3ccccc3)ccc2c1OCC`, “inactive”.
For `CC[C@H]1CN(C)[C@H]2Cc3c([nH]c4ccccc34)C(=O)C[C@H]1[C@H]2C(=O)OC`, the activity, negative = inhibition was -10.5% [at 11.4 µM].
Regarding `COc1cccc(NC(=O)c2oc3ccccc3c2NC(C)=O)c1`, the half-maximal activity concentration (AC50) was 2510 nM (active).
As for `O=C(NCCCc1ccccc1)c1cccs1`, the AC50 is 11200 nM (active).
As to `CCOC(=O)C(=Cc1ccc(-c2ccsc2C(=O)OC)o1)C(=O)OCC`, the AC50 is 14100 nM (active).
For `O=C(Nc1cccc(F)c1)N1CC2(CCN(C(=O)c3cnccn3)CC2)C1`, the AC50 result was “inactive”.
Take `COc1ccc(/C(O)=C(\C#N)c2nc3ccccc3n2C)cc1OC`: the AC50 is 5010 nM (active).
On to `CCOC(=O)c1ccc(NC(=O)CC2NCCNC2=O)cc1` (stereo not drawn), for which the AC50 result was “inactive”.
In the case of `COCn1c2ccccc2c2nnc(C(C)=O)nc21`, the activity, negative = inhibition was -3.08% [at 11.4 µM] and -1.56% [at 11.4 µM].
`COCC(=O)N1CCC2(CCN(Cc3ccccc3OC)CC2)CC1`: the AC50 entry was “inactive”.
Take `CCOC(=O)CCN1C(=O)[C@H]2[C@H]3[C@H](O)[C@H](O)C/C(=N/OCc4ccccc4)[C@@H]3CC[C@@H]2C1=O`: the activity, negative = inhibition is 4.94% [at 11.4 µM].
Take `N#Cc1nc(-c2ccc(F)cc2)oc1N1CCCC1`: the half-maximal activity concentration (AC50) is 178 nM (active).
For the compound `CN1CCCC[C@@H]1CCN1c2ccccc2Sc2ccc(S(C)=O)cc21` (stereo partly drawn), the AC50 result is “inactive”.
Consider `CC(=O)[C@@H]1CC[C@@H]2[C@@H]3C[C@H](C)C4=CC(=O)CC[C@@]4(C)[C@H]3[C@H](O)C[C@]21C`, for which the AC50 entry was “inactive”.
Still for that read-out and setting: in the case of `Cc1cc(C(F)(F)F)n2nc(-c3cnn(C)c3C(F)(F)F)cc2n1` it was 1120 nM (active); in that of `O=C(N/N=C/c1cccc(OCc2ccccc2)c1)c1cccs1`, 2240 nM (active); in that of `COc1ccccc1CN1CC[C@@]2(CCCN(C(=O)c3c(C)noc3C)C2)C1`, “inactive”.
On to `CN(C)/C=C/C(=O)c1ccc(F)cc1`, for which the AC50 is 11200 nM (active).
For `CCOc1ccccc1NC(=O)C1=C(C)NC(=O)NC1c1cccc(OC)c1OC` (stereo not drawn), the AC50 result was “inactive”.
Turning to `COCC(=O)N/N=C/c1ccc(Sc2nc3ccccc3s2)o1`, the AC50 was 15800 nM (active).
As to `COc1ccccc1CNC(=O)C/C(C)=N/NC(=O)Cc1ccccc1`, the AC50 result is “inactive”.
As for `O=C(CN(Cc1ccco1)C(=O)c1ccccc1)Nc1ccc(Cl)c(Cl)c1`, the AC50 was 14100 nM (active).
Turning to `Nc1nc2c(ncn2COC(CO)CO)c(=O)[nH]1`, the AC50 result is “inactive”.
As to `O=C(c1csnn1)N1CCC2(CC1)CN(C(c1ccccc1)c1ccccc1)C2`, the AC50 entry was “inactive”.
The same measure, in the same setting: the entry for `NCCCCC(=O)O` is “inactive”.
In the case of `CCOC(=O)Cn1nc(C)n(-c2ccc(C)cc2)c1=O`, the AC50 entry is “inactive”.
Same read-out and setting: the figure for `Nc1c(C(=O)NCc2ccccc2)sc2nc3c(cc12)C(=O)CCC3` is 20000 nM (active); for `Cc1noc(NS(=O)(=O)c2ccc(NC(=O)CC34CC5CC(CC(Br)(C5)C3)C4)cc2)c1C` it is “inactive”.
As to `COc1ccccc1CNc1nc(-c2ccc3c(c2)OCO3)nc2ccccc12`, the concentration at half-maximal activity (AC50) is 631 nM (active).
`COc1cccc(-c2ccc3ncnc(NC4CC4)c3c2)c1`: the AC50 is 200 nM (active).
The same measure, in the same setting: the figure for `COc1ccc2cc3cc(C(=O)Nc4ccc5c(c4)OCO5)oc3nc2c1` is 501 nM (active); for `Cc1ccc2c(c1)nnn2C1CCN(S(=O)(=O)c2ccc(C(=O)N3C(C)CCCC3C)cc2)CC1` (stereo not drawn) it is “inactive”.
